# Reference: PubChem BioAssay AID449762 (Southern Research Specialized Biocontainment Screening …, 2010)
# In all, about 330,000 compounds went through this assay and about 1,900 (0.58%) were called active. Inconclusive results (about 4%) are left out. Only a sample is shown. Potency and affinity values are given separately. A number with no mark means an inactive call. No stated cut-off is given here; in the data, inconclusive means inhibition above about 70% without an active follow-up result; inactive means below that.
# Test: M. tuberculosis growth inhibition, HTS (AID 449762);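 further: bacterial growth assessed after seven days of incubation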
# Conditions: M. tuberculosis H37Rv growth inhibition, 7H9 media; at 25 µM; active compounds read high
row,SMILES,inhibition [%]
1,CSc1ccccc1OCc1cc(C(=O)N2CCSCC2)no1,4.18
2,COCC1CCN(C(=O)c2cc(COc3ccccc3SC)on2)C1 (stereo not drawn),-1.2
3,CCOC(=O)[C@@]12C(=O)C(=O)N[C@]1(c1ccccc1)C1OCCCC12 (stereo partly drawn),1.95
4,COc1ccc(Cn2c(-c3ccc(C)cc3)nc3c(c(=O)c4ccccc4n3C)c2=O)cc1,-5.96
5,Cn1c2ccccc2c(=O)c2c(=O)n(Cc3ccco3)c(-c3ccc(F)cc3)nc21,0.8
6,Cc1noc(C)c1CSCC(=O)Nc1cccc(C(F)(F)F)c1,-7.37
7,CCCCCCc1cc2cc(C(=O)Nc3ccccc3)c(=O)oc2cc1O,-5.44
8,CCCCCCc1cc2cc(C(=O)NC)c(=N)oc2cc1O,2.6
9,CCc1ccc(CNn2cnnc2SCC(=O)NC(C)(C)C)cc1,-7.47
10,CC1CN(CC(=O)Nc2ccc([N+](=O)[O-])cc2Br)CC(C)O1 (stereo not drawn),0.73
11,NC(N)=NNC(=O)c1ccccc1Cl,-5.25
12,CCC/C(=N/NC(=O)c1ccccc1Cl)c1ccccc1,8.2
13,CN(Cc1ccccc1)CC(O)COc1ccc(CNCc2nccn2C)cc1 (stereo not drawn),-8.78
14,NC(=O)CC(NC(=O)c1ccccc1)c1ccc(N2CCC(Cc3ccccc3)CC2)c([N+](=O)[O-])c1 (stereo not drawn),5.54
15,CC(C)OCCCn1c(-c2ccco2)nc2nc3ccccc3nc21,0.09
16,CCCCCn1c(-c2ccco2)nc2nc3ccccc3nc21,16.5
17,C/C(=N\OCC(=O)Nc1ccccc1C(C)(C)C)c1ccc2c(c1)OCCO2,9.78
18,O=C(Cn1cnc2scc(-c3ccc(Br)cc3)c2c1=O)N1CCOCC1,2.04
19,Clc1ccc(CNC23CN4CN(CN(C4)C2)C3)c(Cl)c1,-14.8
20,O=C(Nc1ccncc1)c1cc(S(=O)(=O)N2CCCC2)ccc1Cl,5.2
21,N#Cc1nc(-c2ccc(OCc3ccc(Cl)cc3)cc2)oc1NCCCn1ccnc1,0.8
22,N#Cc1nc(-c2ccc(OCc3ccccc3Cl)cc2)oc1NCCCn1ccnc1,0.78
23,COc1ccc(C2C(C(C)=O)=C(O)C(=O)N2c2cccnc2)c(OC)c1 (stereo not drawn),-10.5
24,Cc1cccc(N2C(=O)C(Cl)=C(N3CCOCC3)C2=O)c1,-0.44

row,SMILES,inhibition [%]
1,O=C1C(Cl)=C(N2CCOCC2)C(=O)N1c1cccc(C(F)(F)F)c1,8.59
2,CCOC(=O)C(=O)N1CCC(Cc2ccccc2)CC1,1.59
3,CCOCC(=O)N1CCC(Cc2ccccc2)CC1,12.3
4,Cc1oc(-c2ccccc2F)nc1CSCC(=O)NC1CCCC1,-11.2
5,CC(C)(Oc1ccc(F)cc1)C(=O)OCC(=O)c1ccc(S(C)(=O)=O)cc1,3.45
6,CCOC(=O)c1nn(-c2cccc(Cl)c2)c2nc(Nc3ccccc3)cc(=O)n12,-3.5
7,CCOC(=O)c1nn(-c2ccc(F)cc2)c2nc(Nc3ccccc3)cc(=O)n12,38.7
8,O=C(Nc1ccccc1)C1CC(=O)n2ncnc2N1 (stereo not drawn),-4.59
9,Cc1ccc(S(=O)(=O)N2[C@@H](c3ccc(Br)cc3)C(C(=O)O)=CC[C@H]2c2ccc(Cl)cc2)cc1,9.55
10,CCN(CC)C(=O)c1ccc(C(=O)c2c(C)cc(C)cc2C)cc1,-0.54
11,COc1ccc2c(Cl)c(-c3nnc(SCC(=O)c4ccccc4)n3C)sc2c1,5.59
12,COc1ccc2c(Cl)c(-c3nnc(SCC(N)=O)n3C)sc2c1,-4.23
13,COc1ccc(NC(=O)c2ccc3c(=O)n(-c4ccc(OC)cc4OC)c(=S)[nH]c3c2)c(OC)c1,40
14,Cc1ccccc1-c1ncc(CN2CCC(CO)(CCCc3ccccc3)CC2)cn1,22.1
15,CC(=O)c1cccc(CN2CCC(CO)(CCCc3ccccc3)CC2)c1,-3.4
16,Cc1c(-n2cc(C(=O)O)c(=O)c3cc(F)c(N4CCCC4)c(F)c32)c(=O)n(-c2ccccc2)n1C,5.31
17,Cc1cc(C)c(NC(=O)c2cn3c4c(c(N5CCN(C)CC5)c(F)cc4c2=O)OCC3C)c(C)c1 (stereo not drawn),9.2
18,CCOc1cc(S(=O)(=O)N2CCN(S(=O)(=O)CC)CC2)c(OCC)cc1-n1cnnn1,0.44
19,O=C(O)/C=C/C(=O)Nc1nccs1,-2.62
20,O=C1C(C=NCCCN2CCCC2=O)=C(O)c2ccccc21,-5.89
21,COc1ccc(Cl)cc1NS(=O)(=O)c1cccc(C(=O)NC2CC2)c1,1.57
22,COc1ccc(-c2oc(NC(C)=O)c(C#N)c2-c2ccc(OC)cc2)cc1,3.57
23,COc1ccc(-c2oc(NC(=O)c3ccc(C)cc3)c(C#N)c2-c2ccc(OC)cc2)cc1,5.32
24,Cc1cc(C(=O)O)cc(S(=O)(=O)Nc2c(C)nn(C)c2C)c1C,-1.21

row,SMILES,inhibition [%]
1,COc1cccc2cc(C(=O)OCc3ccccc3)c(=O)oc12,10.5
2,CN1OC(COC(=O)c2ccc(Cl)cc2)CC1c1ccccc1 (stereo not drawn),19.7
3,CN1OC(COC(=O)c2ccccc2)CC1c1ccccc1 (stereo not drawn),66.5
4,CCCn1cc(S(=O)(=O)c2ccc(F)cc2)c(=O)c2cc(OCC)ccc21,4.19
5,CC(=O)Nc1ccc(S(=O)(=O)Oc2cccc(/C=N/N=C3/NC(=O)C(CC(=O)O)S3)c2)cc1 (stereo not drawn),-3.02
6,O=C(Nc1cccc(C(F)(F)F)c1)C(Sc1cccc[n+]1[O-])c1ccccc1 (stereo not drawn),0.11
7,O=C(Nc1ccc(Cl)cc1C(F)(F)F)C(Sc1cccc[n+]1[O-])c1ccccc1 (stereo not drawn),16.4
8,CS(=O)(=O)N(CC(=O)Nc1ccc(Br)cc1F)C1CCCCC1,-1.79
9,CC(=O)NCCC(=O)Nc1ccc(C(N)=O)cc1,3.35
10,O=C(/C=C/c1ccc([N+](=O)[O-])cc1)OCC(=O)N1c2ccccc2Sc2ccccc21,3.32
11,CC(C)(C)c1ccc(C(=O)C=[N+]=[N-])cc1,-1.15
12,CCOc1ccc(C(=O)/C=C/c2ccccc2C(F)(F)F)cc1,9.8
13,COc1ccc(CC(=O)NNC(=O)CCc2ccccc2)cc1OC,0.55
14,O=C(NCC(O)c1ccccc1)c1ccccc1 (stereo not drawn),-1.58
15,Cc1ccc(C)c(Cc2c(C)nc3c(C(=O)NCc4ccc5c(c4)OCO5)cnn3c2C)c1,65.9
16,CN1C(=O)/C(=C/c2ccc(OCc3cccc(F)c3)cc2)NC1=S,14.5
17,Cc1cccc(NC(=S)Nc2ccccn2)c1,-7.66
18,CCCNC(=S)Nc1ccccc1,0.1
19,CCCNC(=S)Nc1ccc(Oc2ccccc2)cc1,-11
20,COc1ccc(NC(=S)Nc2ccccn2)cc1,-2.6
21,N#Cc1cc2c(nc1SCc1cccnc1)CCCCC2,7.53
22,CC1CCN(S(=O)(=O)c2ccc(S(=O)(=O)N3CCC4(CC3)OCCO4)cc2)CC1,0.35
23,Cc1cc(NC(=O)/C=C/C(=O)N(CC(=O)NC2CCCC2)c2cccc3ccccc23)no1,-2.08
24,COc1ccc(CCNCC2C(Oc3ccc(Cl)cc3)C(=O)N2c2ccccc2C)cc1OC (stereo not drawn),11.7

row,SMILES,inhibition [%]
1,COC(=O)c1ccc2c(=O)[nH]c(COC(=O)CCC(=O)c3ccc(Cl)cc3)nc2c1,0.04
2,Cc1cc(=O)c2ccc3ccccc3c2[nH]1,10.2
3,CCCc1c(C)nc2ccc(OC)cc2c1SCCC(=O)O,-2.63
4,COc1ccc(C(=O)Nc2cc3c(cc2Cl)OCCCO3)cc1,5.96
5,CCc1ccccc1NC(=O)CSc1nc2n[nH]c(C)c2c(=N)n1-c1cccc(OC)c1,7.97
6,COc1cccc(NC(=O)CSc2nc3n[nH]c(C)c3c(=N)n2-c2cccc(OC)c2)c1,-0.47
7,O=C(CSc1ccc(Br)cc1)N1CCN(C(=O)c2ccco2)CC1,2.56
8,COc1ccc(C(=O)C2CCCN(Cc3cn[nH]c3-c3ccccc3)C2)cc1OC (stereo not drawn),2.2
9,O=C(c1ccc2c(c1)OCO2)C1CCCN(Cc2cn[nH]c2-c2ccccc2)C1 (stereo not drawn),4.84
10,CC1Cc2cccc3c(O)c(C(=O)c4nn[nH]n4)c(=O)n1c23 (stereo not drawn),14.9
11,N#Cc1nc(COc2ccccc2)oc1N1CCCC1,-0.06
12,CC(C)NC(=O)c1onc(CSc2ccc(F)c(F)c2)c1C(=O)NC(C)C,8.4
13,CC(C)NC(=O)c1onc(CSc2cccc(F)c2)c1C(=O)O,33.3
14,COc1ccc(C)cc1N(C(=O)c1snc(C(N)=O)c1N)C(C(=O)NC1CCCC1)c1ccc(F)cc1 (stereo not drawn),41.8
15,CCOC(=O)c1sc(NC(=S)NC(=O)c2cccc(Cl)c2)c(C(=O)OCC)c1C,3.64
16,C#C[C@]1(O)CC[C@H]2[C@@H]3CCc4cc(O)ccc4[C@H]3CC[C@@]21C,2.29
17,C#C[C@]1(O)CC[C@H]2[C@@H]3CCc4cc(OC)ccc4[C@H]3CC[C@@]21C,-0.52
18,Cc1cc(C)nc(Sc2nc(Nc3ccccc3)nc(Sc3nc(C)cc(C)n3)n2)n1,-5.43
19,Cc1csc(SCCN2C(=O)c3ccccc3C2=O)n1,1.44
20,O=[N+]([O-])c1ccc2c(c1)oc1ccccc12,-7.51
21,O=[N+]([O-])c1ccc2nc(-c3ccccc3)oc2c1,-0.96
